Assay [1] is described as follows: qHTS assay for small molecule agonists of the p53 signaling pathway (AID 651631; calls by dose curve; note: nearly all actives have a fitted effect of over 15% in size; note: potency is the fitted concentration of half-maximal effect). In a few lines:
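HCT-116 cells carrying a beta-lactamase reporter under p53 response elements were dosed with compound for 16 h at 37 °C. LiveBLAzer B/G FRET substrate was then added for 2 h at room temperature, and fluorescence intensity was read to detect pathway agonism.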
(In general: In qHTS, concentration-response curves come from the screen itself.)

A short description of assay [2]: qHTS assay for small molecules that induce genotoxicity in human embryonic kidney cells expressing luciferase-tagged ATAD5 - cell viability (AID 651634; calls by dose curve; note: nearly all actives have a fitted effect of over 25% in size). The gist of the method:
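HEK293T ATAD5-luc cells, 2,000/well; compound 15.5 hr, 37C/5% CO2; CellTiter-Fluor 30 min, 37C; fluorescence read.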

Assay [3] is described as follows: qHTS assay for small molecule disruptors of the mitochondrial membrane potential (AID 720635). Note: potency is the fitted concentration of half-maximal effect. In a few lines:
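HepG2 cells exposed to compound 1 hr at 37C, then Mito-MPS dye 30 min. Ratio read of aggregate (540/590 nm) versus monomer (490/535 nm) fluorescence.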

Assay [4] in a line: qHTS assay to test for compound auto fluorescence at 590 nm (red) in HepG2 cells (AID 720674). In a few lines: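 Fluorescence at 590 nm emission following 540 nm excitation was recorded from HepG2 wells one hour after compound transfer, with DMSO-only wells as vehicle and Rose Bengal sodium equivalency as the scale.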
A short description of assay [5]: qHTS assay to test for compound auto fluorescence at 460 nm (blue) in HEK293 cells (AID 720678). The gist of the method: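 Cells were seeded and left to adhere for 4-5 hr at 37C. Compounds were then pin-transferred. After an overnight incubation at 37C under 5% CO2, intrinsic fluorescence at 405/460 nm was measured and referenced to triamterene.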
Assay [6] in a line: qHTS assay to test for compound auto fluorescence at 535 nm (green) in HEK293 cells (AID 720680).
Assay [7] has as its target Glucocorticoid receptor (Homo sapiens) (UniProt P04150). In words: qHTS assay to identify small molecule agonists of the glucocorticoid receptor (GR) signaling pathway (AID 720691; active = well fitted activation curve with a large enough effect in the signal ratio in the repeat runs, not every such curve was filed as active; inconclusive = weak or mixed curves, or effect the other way; inactive = no such curve, though single readings can be large or run the other way; the % refers to the signal ratio). The gist of the method: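 HeLa GR-bla reporter line; cells pre-incubated 4 h, compound in DMSO 18 h at 37 C; LiveBLAzer B/G FRET substrate 2 h RT; fluorescence intensity read-out.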
Assay [8] in a line: qHTS assay to identify small molecule antagonists of the glucocorticoid receptor (GR) signaling pathway - cell viability counter screen (AID 720693). Note: nearly all actives have a fitted effect of over 55% in size.
A short description of assay [9]: qHTS assay for identifying genotoxic compounds that show differential cytotoxicity against isogenic chicken DT40 cell lines with known DNA damage response pathways - wild type cell line (AID 743012). Note: nearly all actives have a fitted effect of over 60% in size. The gist of the method:
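CellTiter-Glo luminescence readout of viability in wild type DT40 cells after 40 h compound exposure at 37 C/5% CO2; 300 cells/well; reagent incubated 30 min at room temperature before reading.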

Assay [10] in a line: qHTS assay for identifying genotoxic compounds that show differential cytotoxicity against isogenic chicken DT40 cell lines with known DNA damage response pathways - Rev3 mutant cell line (AID 743014). Note: nearly all actives have a fitted effect of over 55% in size.
Assay [11] is described as follows: qHTS assay for identifying genotoxic compounds that show differential cytotoxicity against isogenic chicken DT40 cell lines with known DNA damage response pathways - Rad54/Ku70 mutant cell line (AID 743015). Note: nearly all actives have a fitted effect of over 60% in size.
Assay [12] is described as follows: qHTS assay to identify small molecule antagonists of the thyroid receptor (TR) signaling pathway - cell viability counter screen (AID 743064). Note: nearly all actives have a fitted effect of over 50% in size. The gist of the method: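 GH3.TRE-Luc rat pituitary cells dosed after 4 hr plating, co-stimulated with T3 at 1 nM final, incubated 23.5 h at 37 C. Viability measured in the same wells by CellTiter-Fluor fluorescence after 30 min further at 37 C.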

A short description of assay [13]: qHTS assay to identify small molecule antagonists of the thyroid receptor (TR) signaling pathway (AID 743065). Note: series mostly up to about 70 µM; nearly all actives have a fitted effect of over 55% in size. The gist of the method: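 GH3.TRE-Luc rat pituitary cells (two TREs driving luciferase) were dosed with compound, then stimulated with 1 nM T3 (final) for 23.5 h at 37 C. ONE-Glo luminescence was the read-out, with CellTiter-Fluor fluorescence as the cytotoxicity counter-screen.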

The test system of assay [14] is thyroid hormone receptor (rat, GH3 cells). In words: qHTS assay to identify small molecule agonists of the thyroid receptor (TR) signaling pathway (AID 743066; calls by dose curve).
The target of assay [15] is Estrogen receptor (Homo sapiens) (UniProt P03372). Nature of the assay: qHTS assay to identify small molecule agonists of the estrogen receptor alpha (ER-alpha) signaling pathway (AID 743075; calls by dose curve;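 note: HEK293 GripTite cells with ER-alpha and UAS-driven beta-lactamase reporter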; note: potency is the fitted concentration of half-maximal effect).
Assay [16] is described as follows: qHTS assay to identify small molecule antagonists of the estrogen receptor alpha (ER-alpha) signaling pathway using the BG1 cell line (AID 743080; calls by dose curve; note: series mostly up to about 70 µM; nearly all actives have a fitted effect of over 25% in size). In a few lines: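 Antagonist mode: compounds in DMSO were pinned onto BG1-Luc-4E2 cells alongside 17beta-estradiol agonist, incubated 21.5 h, and ERE-driven luciferase measured with ONE-Glo. Cytotoxicity was multiplexed using CellTiter-Fluor fluorescence.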

Assay [17] can be described thus: qHTS assay to identify small molecule that activate the aryl hydrocarbon receptor (AhR) signaling pathway - cell viability counter screen (AID 743086).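 Note: HepG2 liver cells carrying the AhR DRE luciferase reporter; series mostly up to about 70 µM; nearly all actives have a fitted effect of over 45% in size.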 The gist of the method: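 HepG2-AhR-luc (HG2L7.5c1) cells, 4000/well, treated 24 h at 37 C with compound; viability measured as CellTiter-Fluor fluorescence after 30 min in the same wells as the luciferase read.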

Assay [18] concerns the target Peroxisome proliferator-activated receptor gamma (Homo sapiens) (UniProt P37231). Nature of the assay: qHTS assay to identify small molecule agonists of the peroxisome proliferator-activated receptor gamma (PPARg) signaling pathway (AID 743094; active = well fitted activation curve with a large enough effect in the signal ratio in the repeat runs, not every such curve was filed as active; inconclusive = weak or mixed curves, or effect the other way; inactive = no such curve, though single readings can be large or run the other way; the % refers to the signal ratio). In a few lines:
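HEK293H PPARg-bla cells, 5 h settle at 37C/5% CO2; compound (DMSO) 17 h, 37C; B/G FRET substrate 1 h RT; fluorescence intensity read-out. qHTS format.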

Assay [19] has as its target Nuclear receptor subfamily 1 group I member 2 (Homo sapiens) (UniProt O75469). In words: Human pregnane X receptor (PXR) activation by small molecules, qHTS assay (AID 1346985). Note: nearly all actives have a fitted effect of over 40% in size. The gist of the method: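 DPX-2 cells (HepG2 co-transfected with a PXR response element and a CYP3A4-promoter luciferase construct) were seeded at 2,000 per well, rested 5 hr at 37C, then exposed to DMSO-dissolved compounds for 24 hr. Activation was read as luciferase luminescence.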

Assay [20] can be described thus: qHTS assay to test for compound auto fluorescence at 590 nm (red) in HEK293 cell free culture (AID 720683). In a few lines: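 Cell-free wells of DMEM with 10% FBS received compound, and intrinsic fluorescence was read at excitation/emission 540/590 nm. Values expressed as equivalence to Rose Bengal sodium.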

Active and inactive are the calls of the source. Unless noted, calls come from the whole dose curve; as a rule, active = well fitted curve in the direction sought with a large enough effect in the repeat runs; inconclusive = weak or mixed curves; inactive = no such curve, though single readings can be large; an effect the other way counts as inactive or inconclusive.

Glucocorticoid receptor (Homo sapiens), sequence (P04150 whole entry, looked up): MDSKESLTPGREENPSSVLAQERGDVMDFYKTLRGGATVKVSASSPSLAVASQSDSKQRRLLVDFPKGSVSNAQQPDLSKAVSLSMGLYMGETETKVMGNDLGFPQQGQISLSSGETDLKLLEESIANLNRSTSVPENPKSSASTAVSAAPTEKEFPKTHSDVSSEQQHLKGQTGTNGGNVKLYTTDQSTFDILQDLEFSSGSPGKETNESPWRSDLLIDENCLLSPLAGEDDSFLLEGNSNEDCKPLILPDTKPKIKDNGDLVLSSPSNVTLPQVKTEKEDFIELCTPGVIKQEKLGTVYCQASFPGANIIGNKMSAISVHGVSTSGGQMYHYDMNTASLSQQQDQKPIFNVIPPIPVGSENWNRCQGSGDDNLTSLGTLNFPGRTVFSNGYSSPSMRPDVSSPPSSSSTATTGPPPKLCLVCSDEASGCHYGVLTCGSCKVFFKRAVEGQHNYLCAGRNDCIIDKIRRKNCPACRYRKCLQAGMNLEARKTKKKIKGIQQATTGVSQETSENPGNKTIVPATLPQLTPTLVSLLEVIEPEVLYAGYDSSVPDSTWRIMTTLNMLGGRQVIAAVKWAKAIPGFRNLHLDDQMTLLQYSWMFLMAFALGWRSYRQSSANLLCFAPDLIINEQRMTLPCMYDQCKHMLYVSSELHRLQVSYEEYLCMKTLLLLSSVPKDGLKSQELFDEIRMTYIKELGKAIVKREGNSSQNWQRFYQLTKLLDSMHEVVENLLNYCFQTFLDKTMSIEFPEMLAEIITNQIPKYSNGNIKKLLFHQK
Estrogen receptor (Homo sapiens), sequence (P03372 whole entry, looked up): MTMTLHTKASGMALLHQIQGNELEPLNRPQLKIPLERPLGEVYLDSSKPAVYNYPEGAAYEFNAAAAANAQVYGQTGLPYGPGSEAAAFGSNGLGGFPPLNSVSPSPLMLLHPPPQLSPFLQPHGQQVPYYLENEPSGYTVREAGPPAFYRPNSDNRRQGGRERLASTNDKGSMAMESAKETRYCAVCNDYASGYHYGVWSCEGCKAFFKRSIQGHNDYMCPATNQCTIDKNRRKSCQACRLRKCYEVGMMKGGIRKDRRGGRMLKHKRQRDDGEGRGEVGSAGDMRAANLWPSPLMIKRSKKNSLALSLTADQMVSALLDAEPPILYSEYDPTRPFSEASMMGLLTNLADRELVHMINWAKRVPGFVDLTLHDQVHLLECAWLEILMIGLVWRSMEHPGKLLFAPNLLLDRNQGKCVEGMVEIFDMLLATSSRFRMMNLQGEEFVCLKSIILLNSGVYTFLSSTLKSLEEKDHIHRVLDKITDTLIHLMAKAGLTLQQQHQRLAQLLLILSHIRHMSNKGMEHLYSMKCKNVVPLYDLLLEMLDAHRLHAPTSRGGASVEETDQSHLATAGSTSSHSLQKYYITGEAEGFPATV
Peroxisome proliferator-activated receptor gamma (Homo sapiens), sequence (P37231 whole entry, looked up): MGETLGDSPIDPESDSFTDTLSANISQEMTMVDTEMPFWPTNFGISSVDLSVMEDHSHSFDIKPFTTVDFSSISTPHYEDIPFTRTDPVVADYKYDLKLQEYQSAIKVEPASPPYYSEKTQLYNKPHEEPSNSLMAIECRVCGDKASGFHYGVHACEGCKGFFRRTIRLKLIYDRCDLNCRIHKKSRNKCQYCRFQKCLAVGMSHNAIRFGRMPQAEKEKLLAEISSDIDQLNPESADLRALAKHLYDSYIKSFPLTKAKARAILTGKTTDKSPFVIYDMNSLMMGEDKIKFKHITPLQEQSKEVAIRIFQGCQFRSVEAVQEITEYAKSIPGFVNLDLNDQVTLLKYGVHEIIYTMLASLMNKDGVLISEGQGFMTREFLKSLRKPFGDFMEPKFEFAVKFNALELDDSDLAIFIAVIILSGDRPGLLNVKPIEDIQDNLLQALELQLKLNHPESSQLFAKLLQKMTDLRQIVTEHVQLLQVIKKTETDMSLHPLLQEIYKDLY

Consider `NCC(O)c1cccc(O)c1` (centres undefined), for which the Potency result in [1], in [2], in assay [3], in assay [5], in [6] and in assay [7] was “inactive” in each case. Further, the Potency entry in assay [8], in assay [9], in assay [10], in assay [11], in assay [12] and in assay [13] was “inactive” throughout. The Potency entry in [14], in [15], in assay [16], in [17], in [18] and in assay [19] was “inactive” in each case. In addition, the call in [4] was inactive.

With `C=CCN1CC[C@]23c4c5ccc(O)c4O[C@H]2[C@@H](O)C=C[C@H]3[C@H]1C5`, the Potency entry in assay [2], in assay [3], in assay [5], in assay [6], in assay [8] and in assay [9] was “inactive” throughout. The Potency entry in assay [10], in assay [11], in [12], in assay [13], in assay [14] and in [17] was “inactive” throughout. The Potency entry in [18] and in assay [19] was “inactive” throughout.

With `C=CC[C@]1(O)CC[C@H]2[C@@H]3CCC4=CCCC[C@@H]4[C@H]3CC[C@@]21C`, the Potency result in [1], in [2], in [6], in [7], in [8] and in assay [9] was “inactive” throughout. For the same compound, the Potency result in assay [10], in assay [11], in assay [17] and in assay [18] was “inactive” in each case. Also, the values for the Potency in [3] and in assay [15] were 9.44 µM (active) and 0.952 µM [inconclusive] (active), respectively. The compound was classed as inactive in [4] and in assay [20].

For the compound `CN1CCCC(=C(c2cccs2)c2cccs2)C1`, the Potency result in assay [2], in assay [5], in assay [8], in [10], in assay [12] and in [13] was “inactive” throughout. For the same compound, the Potency entry in assay [14], in [15], in assay [16], in [17], in assay [18] and in [19] was “inactive” in each case. The result in assay [4] and in assay [20] was inactive.

On to `O=C1CCO1`, for which the Potency entry in [2], in assay [3], in [7], in assay [8], in assay [9] and in assay [10] was “inactive” each time. Moreover, the Potency entry in [11], in [12], in [13], in assay [14], in assay [15] and in assay [16] was “inactive” in each case. Further, the Potency result in assay [17], in [18] and in assay [19] was “inactive” in each case. For the same compound, the compound was called inactive in assay [4] and in [20].

Regarding `Oc1ccc2c3c1O[C@H]1[C@@H](O)CC[C@@]4(O)[C@@H](C2)N(CC2CCC2)CC[C@]314`, the Potency entry in assay [2], in assay [5], in assay [6], in [7], in assay [8] and in [9] was “inactive” in each case. Moreover, the Potency entry in assay [10], in assay [11], in assay [12], in assay [13], in [14] and in assay [15] was “inactive” throughout. For the same compound, the Potency entry in [17], in assay [18] and in assay [19] was “inactive” throughout. Further, the result in assay [20] was inactive.

As for `CC1(C)S[C@@H]2[C@H](N)C(=O)N2[C@H]1C(=O)O`, the Potency entry in assay [1], in assay [3], in assay [5], in [6], in [7] and in assay [8] was “inactive” in each case. Further, the Potency entry in assay [9], in [10], in assay [11], in assay [12], in assay [13] and in [14] was “inactive” each time. For the same compound, the Potency result in assay [15], in assay [16], in assay [17], in [18] and in assay [19] was “inactive” throughout. Moreover, the call in assay [4] and in assay [20] was inactive.

As for `O=c1[nH]cc(N(CCCl)CCCl)c(=O)[nH]1`, in assay [1], the Potency is 21.1 µM (active). Moreover, the Potency entry in [5], in assay [6], in assay [7], in assay [8], in [9] and in assay [11] was “inactive” in each case. Further, the Potency entry in assay [12], in assay [13], in [14], in assay [15], in assay [16] and in [17] was “inactive” throughout. For the same compound, the Potency result in assay [18] and in assay [19] was “inactive” in each case. In addition, the result in [20] was inactive.

The values are drawn from PubChem BioAssay (Tox21).
